# Screening data deposited in PubChem BioAssay by Sanford-Burnham Center for Chemical Genomics.
# tim10-1 inh: growth inhibitors of tim10-1 mutant yeast; S. cerevisiae tim10-1 ts strain growth, BacTiter-Glo, 24 h; inhibition, % at 20 µM; actives 2.2% (n = 330,000); AID 463190;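 active means inhibition of at least 40%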;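 further: mutant grown at 25 °C; 0% = DMSO wells with yeast and 100% = wells holding no yeast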
# MPTP inh: inhibitors of mitochondrial permeability transition pore | isolated mouse mitochondria, Ca2+ swelling absorbance, 30 min | inhibition, % at 10 µM | actives 1.4% (n = 360,000) | AID 602449;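 active means inhibition of 50% or more, scaled per plate between neutral and stimulator controls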;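 further: 0% = DMSO wells given calcium and 100% = 1 mM EGTA wells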
# tim23-1 inh: growth inhibitors of tim23-1 mutant yeast; S. cerevisiae tim23-1 growth, BacTiter-Glo luminescence, 24 h; inhibition, % at 20 µM; actives 1.3% (n = 330,000); AID 463212;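 active means growth inhibition of the mutant yeast at or above 50%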;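 further: temperature-sensitive mutant grown at 25 °C; plate controls were DMSO-treated mutant yeast for no effect and medium wells lacking yeast for full effect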
# Mdm2 MdmX PPI: disrupts the human Mdm2-MdmX interaction; O15151+Q00987; SaOS-2 split-luciferase Mdm2/MdmX complementation, luminescence; inhibition, % at 8 µM; actives 3% (n = 330,000); AID 485346;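 active means inhibition of at least 50% at 8 µM in the primary screen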
# TIM10 inh: growth inhibitors of TIM10 yeast strain | S. cerevisiae TIM10 strain growth, BacTiter-Glo luminescence, 24 h | inhibition, % at 10 µM | actives 1.4% (n = 330,000);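 active means inhibition of 40% or more at the single tested concentration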;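 further: wild-type TIM10 isogenic control strain grown at permissive 25 °C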
# Rh123 counter: membrane potential counter-screen of mitochondrial pore inhibitors; shares compounds with MPTP inh; isolated mitochondria, Rhodamine 123 fluorescence; inhibition, % at 10 µM; actives 78% (n = 5,000); AID 624504; in the data active means inhibition above about 22%;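 further: 0% = DMSO vehicle and 100% = positive control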
# MPTP abs DR: dose response confirmation of mitochondrial permeability transition pore inhibitors; shares compounds with MPTP inh; actives 58% (n = 780); IC50, µM; isolated mitochondria swelling, absorbance; in the data active means IC50 below about 20 µM
# MPTP counter DR: counter-screen for mitochondrial permeability transition pore inhibitors, dose response | shares compounds with MPTP inh | isolated mitochondria counterscreen, fluorescence read-out | IC50, µM | actives 49% (n = 780); in the data active means IC50 below about 80 µM
# An asterisk follows results filed as active; i = inactive; x = not tested or not shown; + = active, no number. In the library only some 6.3% were active in any assay of this set; here they are far more common.
SMILES,tim10-1 inh,MPTP inh,tim23-1 inh,Mdm2 MdmX PPI,TIM10 inh,Rh123 counter,others
Cc1cc(=O)[nH]c(SCC(=O)/C=C2\N(C)c3ccccc3C2(C)C)n1,4,89*,14,-7,-17,53*,
CCN(CC)C(=S)Nc1ccc(Cl)c(Cl)c1,23,71*,29,11,8,59*,
CC(C)c1cccc(C(C)C)c1NC(=S)Nc1cccc(Cl)c1,37,88*,18,-14,29,90*,
O=C(CC[C@H]1O[C@@H](n2ccc(=O)[nH]c2=O)[C@H](O)[C@@H]1O)N[C@@H](Cc1ccccc1)C(=O)NCC1CCCCC1,x,-1,x,x,x,x,
COc1ccc(C)cc1-n1nnnc1SCc1cc(=O)n2cc(C)ccc2n1,28,52*,-2,29,17,3,MPTP abs DR=i;MPTP counter DR=21*
CSc1ccc(C(O)c2ncc(-c3ccc(F)cc3)[nH]2)cc1 (configuration not stated),x,1,x,x,x,x,
Cc1cccc(C)c1NC(=O)C(c1ccccc1)N1CCN(c2ccc(F)cc2)CC1 (configuration not stated),x,0,x,x,x,x,
COc1cccc(CNC(=O)c2cc(S(=O)(=O)N3CCCCC3)ccc2C)c1,x,0,x,x,x,x,
C/C(=N\NC(=O)c1cc(Cl)ccc1O)c1ccc(Br)s1,16,94*,4,-22,0,20,MPTP abs DR=4.7*;MPTP counter DR=<2.5*
O=S1(=O)N[C@@H](Cc2ccccc2)COc2cc(N3CCC[C@H]3CO)ccc21,x,2,x,x,x,x,
CCCCOc1ncnc2c1[nH]c1ccc(F)cc12,24,95*,12,9,10,84*,
CC(CCc1ccccc1)NC(=O)COC(=O)c1cc(NS(=O)(=O)c2ccc(Cl)c([N+](=O)[O-])c2)ccc1O (configuration not stated),13,100*,-6,22,-7,89*,
O=C1CSC(=S)N1c1cccnc1,18,1,26,33,2,x,
O=C(CCC1CCCC1)NNC(=O)c1cc2ccccc2cc1O,-5,2,29,18,20,x,
CNc1nc(NCC2CCCCC2)c2sccc2n1,x,17,x,x,x,x,
Oc1cccc(C(O)CNCc2ccc(-c3ccccc3)cc2)c1 (configuration not stated),17,92*,-24,35,16,-14,MPTP abs DR=4.2*;MPTP counter DR=51*
CCOC(=O)c1cccc(NC(=O)Nc2ccc(OCC)cc2)c1,8,12,12,-51,11,x,
O=C(CNC1CCCCC1)Nc1cccc([N+](=O)[O-])c1,-4,1,3,2,0,x,
O=C(Nc1nc2ccccc2s1)c1ccc(F)cc1,3,-1,-1,-210,13,x,
COCCCN1CN(S(=O)(=O)c2ccc(Cl)cc2)c2nc3ccccc3nc21,21,0,22,-25,17,x,
COC(=O)CCCn1cc(CN2CC(N3CCN(C)CC3)CS2(=O)=O)nn1 (configuration not stated),x,1,x,x,x,x,
Cn1c(=O)c2c(nc(N/N=C/c3cccs3)n2Cc2ccccc2)n(C)c1=O,-6,6,0,6,3,x,
Cn1nc(-c2ccc(Cl)cc2)c2cc(C(=O)NCCCN3CCOCC3)sc21,-16,74*,-14,17,7,-12,
Cc1nc2ccccc2n1CC(=O)NCc1ccccc1,7,70*,16,24,-2,20,MPTP abs DR=i;MPTP counter DR=31*
CCCCC[C@@H](C)N1C[C@@H](COCc2ccccc2)Oc2cc(N3CCC[C@H]3COC)ccc2S1(=O)=O,x,0,x,x,x,x,
SMILES,tim10-1 inh,MPTP inh,tim23-1 inh,Mdm2 MdmX PPI,TIM10 inh,Rh123 counter,others
CC(=O)Nc1ccc(S(=O)(=O)N2CCSC2c2ccco2)cc1 (configuration not stated),12,0,7,7,13,x,
Cc1nc(NS(=O)(=O)c2ccc(Cl)s2)c2c3c(sc2n1)CCCC3,16,84*,31,11,-2,77*,
CCN1CCC(CNCc2cn(-c3ccc(OC)cc3)nc2-c2ccccc2Cl)C1 (configuration not stated),-45,84*,-134,15,-64,-13,MPTP abs DR=9.1*;MPTP counter DR=>80
O=c1oc2cc(O)ccc2cc1-c1nc2c(s1)CCc1ccccc1-2,x,89*,x,x,x,84*,
Cc1csc2ncnc(N3CCN(C(=O)Nc4ccc(OC(F)(F)F)cc4)CC3)c12,12,90*,12,32,19,89*,
CCCc1c(C(=O)N/N=C(\C)c2ccc(CC(C)C)cc2)nnn1-c1nonc1N,x,-1,x,x,x,x,
O=C(NC1CCCCC1)c1cc2ccccc2cc1O,13,115*,23,-2,-14,49*,
O=C(Nc1ccc(C(F)(F)F)cc1)c1ccc2nc[nH]c2c1,8,80*,-3,-6,7,93*,
CCCN1CCC(C)(C(=O)Nc2cccc(OC(C)C)c2)C1 (configuration not stated),x,0,x,x,x,x,
COCCn1c(SCc2csc(-c3ccccc3)n2)nc2ccccc21,35,70*,22,21,-10,41*,
Cn1ccc2c(N3CCCCC3)cc3c(c21)C1CCC3C1 (configuration not stated),x,1,x,x,x,x,
c1csc(C2Nc3ccccc3-c3nc4ccccc4n32)c1 (configuration not stated),38,52*,34,-18,22,75*,
O=C1NC[C@@H](Cc2ccc(O)cc2)N(CCCCC2CCCCC2)C1=O,x,0,x,x,x,x,
Cc1ccc(OCC(=O)Nc2nc(-c3ccccn3)cs2)c(C)c1,31,0,46,43,-18,x,
COc1ccc(NS(=O)(=O)c2ccc(N3CCCCC3)c(N)c2)cc1,19,90*,35,15,4,87*,
N#C/C(=C\c1cccs1)C(=O)Nc1ccccn1,-21,1,3,13,-15,x,
CC(=O)Nc1cccc(-c2cccc3nccn23)c1,x,-1,x,x,x,x,
CCCCCc1cc(=O)oc2c(C(CCN3CCN(c4ccccc4)CC3)c3ccc4c(c3)OCO4)c(OC)cc(OC)c12 (configuration not stated),14,6,13,46,7,x,
COc1ccc([C@H]2CC(=O)C=C(c3ccnc4ccc(Cl)cc34)C2)cc1,7,89*,28,40,6,99*,
Cc1cc(Cn2nc(-c3ccccc3)cc2C(=O)NCc2cccc(C(F)(F)F)c2)on1,3,63*,0,14,5,98*,
CC(c1ccccc1)n1ccnc1CO (configuration not stated),x,-1,x,x,x,x,
